Molecules are shown by their SMILES. The whole screen tested about 320,000 compounds, of which about 1,300 (0.41%) were called active. About 3% were inconclusive and are not listed. How the calls were made is not given here. Not all results are given here. Potency and affinity values are given separately.

This assay can be described thus: growth inhibition of non-replicating M. tuberculosis (AID 488890).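 Further: plate controls were DMSO cells for no effect and high antibiotic wells for full effect.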 Particulars: Mycobacterium tuberculosis non-replicating, at 25 µM, stronger effect = higher value.
As to `O=C(NC1CCCc2c1cnn2-c1cc(F)cc(F)c1)c1ccccn1` (configuration not stated), the inhibition is 25.6%.

Consider `O=C(NC1CCCc2c1cnn2-c1cc(F)cc(F)c1)c1ccncc1` (configuration not stated), for which the inhibition is 4.39%.

Consider `CC(C)(C)OC(=O)NCCc1n[nH]c(=S)o1`, for which the inhibition is -4.45%.

Consider `CSc1nc(O)c(N=Nc2ccc(F)cc2F)c(=O)[nH]1`, for which the inhibition came out at 13.2%.

As to `O=C(CSc1nnc(CNC(=O)c2ccco2)o1)Nc1ccccc1`, the inhibition is -9.27%.

Consider `O=C(CSc1nnc(CNC(=O)c2ccco2)o1)c1ccccc1`, for which the inhibition stood at 17.8%.

Consider `CCSc1nnc([C@@H](N)Cc2ccccc2)o1`, for which the inhibition worked out at 4.66%.

`CCSc1nnc(C(N)Cc2ccccc2)o1` (configuration not stated): the inhibition stood at 42.5%.

Turning to `CN1CCN(c2ccc(NC(=O)COc3cccc4ccccc34)cc2)CC1`, the inhibition came to 47.4%.

`COc1ccc(C2Sc3nncn3N2Cc2ccc(C#N)cc2)cc1` (configuration not stated): the inhibition was found to be 0.03%.

On to `C[C@H](NC(=O)OCc1ccccc1)C(=O)NNC(=O)[C@H](C)NC(=O)OCc1ccccc1`, for which the inhibition worked out at 2.12%.

Take `C[C@H](NC(=O)OCc1ccccc1)c1nnc([C@H](C)NC(=O)OCc2ccccc2)o1`: the inhibition was determined as 4.86%.

On to `Cc1ccc(C(=O)NNC(=O)CCC(=O)Nc2cc(C)on2)cc1`, for which the inhibition turned out to be 3.14%.

On to `CCOCC(=O)Nc1ccc(OCc2ccccc2)cc1`, for which the inhibition turned out to be 17.7%.

`CC(C)NC(=O)COc1ccc(OCc2ccccc2)cc1`: the inhibition was 62.9%.

On to `Cc1nc(SCCc2ccccc2)[nH]c(=O)c1C`, for which the inhibition worked out at 49.5%.

Regarding `CC1=C(C(=O)Nc2ccc(C)cc2C)C(c2ccc(C)o2)NC(=O)N1` (configuration not stated), the inhibition was -0.04%.

Take `COc1cccc(C(=O)CN(C(=O)c2ccc(Cl)cc2Cl)N2C(=O)c3ccccc3C2=O)c1`: the inhibition was -6.55%.

Regarding `O=C(O)c1ccc(CNCc2ccc(Cl)cc2)cc1`, the inhibition is 9.88%.

In the case of `Cc1cccc(Sc2c([N+](=O)[O-])ncn2C)c1`, the inhibition turned out to be 22.6%.

In the case of `Cn1cnc([N+](=O)[O-])c1Cl`, the inhibition was -10.2%.

`N#Cc1ccc(OCC(=O)NCCN2CCOCC2)cc1`: the inhibition stood at 2.06%.

Consider `CCOC(=O)C1(CCc2ccccc2)CCN(Cc2cnc(N(C)C)s2)CC1`, for which the inhibition came to 3.68%.

Turning to `Clc1ccccc1CSc1nncn1NC/C=C/c1ccccc1`, the inhibition was found to be 19.6%.

On to `CC(C(=O)NC1CCCc2ccccc21)N1C(=O)C2CCCCC2C1=O` (configuration not stated), for which the inhibition is -6.5%.

For `COc1ccc(NC(=O)NCCN2CCN(c3cccc(Cl)c3)CC2)cc1`, the inhibition came to 31.4%.

`COc1ccc(N2CCN(CCCNC(=O)Nc3ccccc3)CC2)cc1`: the inhibition stood at 38.1%.

As for `CC1(C)CC(=O)C2=C(C1)N(c1ccc(F)cc1)C(=O)C2(O)C(F)(F)F` (configuration not stated), the inhibition is -0.41%.

Turning to `Cc1cc(C(=O)Nn2cnc3ccccc3c2=O)ccc1[N+](=O)[O-]`, the inhibition was -2.65%.

On to `Cn1c(=O)c([N+](=O)[O-])c(NCCc2ccccc2)c2ccccc21`, for which the inhibition was determined as 30.3%.

Take `CC(C)c1c(C(=O)N/N=C/c2ccc(OCc3ccc(F)cc3)cc2)nnn1-c1nonc1N`: the inhibition is 1.61%.

As for `CN(C)CC(c1ccccc1)c1ccccc1`, the inhibition is -13.3%.

Take `CCOc1ccc(C(=O)C(c2ccccc2)N2CCOCC2)cc1` (configuration not stated): the inhibition was 56.8%.

`CCCCOc1ccc(C(O)C(CN2CCCCC2)c2ccccc2)cc1` (configuration not stated): the inhibition stood at 12.8%.

In the case of `CCC(C(=O)c1ccc(O)cc1)c1ccccc1` (configuration not stated), the inhibition amounted to 21.7%.

Take `CCCOc1ccc(C(=O)C(c2ccccc2)N2CCOCC2)cc1` (configuration not stated): the inhibition came out at 33.3%.

`CCOc1ccc(C(O)C(CN2CCOCC2)c2ccccc2)cc1` (configuration not stated): the inhibition is -1.32%.

Regarding `CCOC(=O)C(CN1CCCC1)c1ccccc1` (configuration not stated), the inhibition stood at 4.41%.

As to `CC(CN1CCCC1)OC(=O)C(c1ccccc1)c1ccccc1` (configuration not stated), the inhibition is 10.8%.

With `CCCCN(C(=O)Cc1ccc2c(c1)OCCO2)c1c(N)n(CCC)c(=O)[nH]c1=O`, the inhibition is -17.1%.

With `O=C(NCC(=O)N1CCN(C(c2ccccc2)c2ccccc2)CC1)c1ccc(Br)o1`, the inhibition came out at 13.5%.

On to `CCOc1ccc2nc(SCC(=O)N3CCN(C(=O)c4ccco4)CC3)sc2c1`, for which the inhibition came out at 28.7%.

On to `C/C(=N/NC(=O)c1cnccn1)c1ccncc1`, for which the inhibition is -12.7%.

`Cc1nc(Cl)c(S(N)(=O)=O)c(C)c1Cl`: the inhibition is -6.51%.

`CC(C)Sc1nc2[nH]ncc2c(=O)[nH]1`: the inhibition is -7.65%.

As for `O=C(NCCO)c1ccc2c(c1)S(=O)(=O)c1ccccc1C2=O`, the inhibition was -6.47%.

Turning to `Cc1ccc(S(=O)(=O)NC(=O)c2ccccc2F)cc1`, the inhibition is -3.32%.

On to `CCCOc1cccc(C(=O)NCCNC(=O)c2ccco2)c1`, for which the inhibition is -5.82%.

In the case of `N#Cc1ccccc1Cn1c(=O)n(CCC(=O)NCc2ccco2)c(=O)c2ccccc21`, the inhibition came to 0.99%.

Turning to `CCC1(CC)C(=O)NN(c2ccccc2)C1=O`, the inhibition is -21.9%.

In the case of `O=C(CCNC(=O)Cn1ccc2ccccc2c1=O)NCCN1CCc2ccccc2C1`, the inhibition is 19.7%.

Take `O=C(C1=NN[C@@H]2C(=O)N(c3cccc(C(F)(F)F)c3)C(=O)[C@H]12)c1ccc2ccccc2n1`: the inhibition was -0.67%.

In the case of `COc1ccc(C(=O)C(c2ccccc2)N2CCOCC2)cc1` (configuration not stated), the inhibition turned out to be 18.6%.

`COc1ccc(C(O)(C2CCCCC2)C(CN2CCCC2)c2ccccc2)cc1` (configuration not stated): the inhibition was found to be 47%.

`COc1ccc(C2C(C(=O)N3CCN(c4ccccc4)CC3)c3ccccc3C(=O)N2C)cc1` (configuration not stated): the inhibition was determined as 16.5%.

As for `Cc1ccc(S(=O)(=O)N2CCCCC2C(=O)Nc2ccc(N(C)C)cc2)cc1` (configuration not stated), the inhibition was found to be 20%.

Consider `Cc1cc(NC(=O)c2cccs2)n(-c2nc3ccccc3[nH]2)n1`, for which the inhibition was 76.4%.

Turning to `Cc1cc(Nc2ccccc2)n(-c2ccc(Br)cc2)n1`, the inhibition was found to be 66.6%.

Regarding `CCOC(=O)C(=O)Nc1cc(C)nn1-c1nc2ccccc2[nH]1`, the inhibition worked out at 73.2%.

Turning to `COc1cccc(OC)c1C(=O)Nc1cc(C)nn1-c1nc2ccccc2[nH]1`, the inhibition came out at 20.1%.

In the case of `Cc1cc(NC(=O)c2ccc(F)cc2F)n(-c2nc3ccccc3[nH]2)n1`, the inhibition is 14.7%.

With `Cc1cc(Nc2ccccc2)n(-c2ccccc2)n1`, the inhibition stood at 6.71%.

Turning to `Cc1cc(NC(=O)c2c(F)cccc2F)n(-c2nc3ccccc3[nH]2)n1`, the inhibition was 76.6%.

As to `Cc1cc(NC(=O)c2ccccc2)n(-c2nc3ccccc3[nH]2)n1`, the inhibition was found to be 49.6%.

With `Cc1ccsc1C(=O)N1CCC(N2CCC(C(=O)NCC3CCCO3)CC2)CC1` (configuration not stated), the inhibition amounted to 1.59%.

As for `C[C@H](NC(=O)[C@@H]1CSC2c3ccccc3C(=O)N21)C(=O)NC1CCCC1` (some centres not stated), the inhibition was -7.65%.

Consider `CCc1ccc(OCC(=O)O/N=C(\N)c2ccncc2)cc1`, for which the inhibition is 35.7%.

In the case of `COc1ccc(N2CCN(CC(O)COCc3ccccc3)CC2)cc1` (configuration not stated), the inhibition is -6.85%.

`Cc1cc(Nc2nc3ccccc3[nH]c2=O)n(-c2ccccc2)n1`: the inhibition is 3.53%.

As for `Cc1cc(NC(=O)CC#N)n(-c2nc3ccccc3[nH]2)n1`, the inhibition was -8.39%.

Turning to `Cc1cc(F)ccc1NC(=O)c1cc(S(=O)(=O)N2CCCC2)cn1C`, the inhibition was -14.1%.

As to `O=[N+]([O-])c1ccc(-c2nc(-c3ccncc3)no2)cc1`, the inhibition was -0.83%.

As for `O=[N+]([O-])c1cccc(-c2nc(-c3ccncc3)no2)c1`, the inhibition was 1.9%.

In the case of `COc1ccc(Oc2cccc(Cl)c2CNC(=O)c2ccccc2C(=O)O)cc1`, the inhibition stood at 22.3%.

For the compound `CC1=Nc2ccccc2/C1=C/c1c(O)n(C)c(=O)[nH]c1=O`, the inhibition was found to be 3.78%.

Regarding `CC1=Nc2ccccc2/C1=C/c1sc(=O)n(CC(=O)N2CCCC2)c1O`, the inhibition is 24%.

Regarding `COc1ccc(NC(=O)CN(C)C(=O)c2ccccc2Sc2ncnc3sc(C)c(C)c23)cc1`, the inhibition turned out to be 19.2%.

On to `CC(C)(C)C(=O)CN1C(=O)NC(c2ccccc2)(c2ccccc2)C1=O`, for which the inhibition was determined as 0.55%.

Take `CCCCCOC(=O)C1=C(C)Nc2ncnn2C1c1cccs1` (configuration not stated): the inhibition worked out at 21.8%.

Take `COc1ccc(CNC(=O)[C@H](C)NC(=O)[C@@H]2Cc3ccccc3CN2)cc1`: the inhibition amounted to 1.37%.

With `CCNC(=O)NC(=O)C(C)OC(=O)CCCc1nc2ccccc2s1` (configuration not stated), the inhibition came to 65.1%.

As to `CC(OC(=O)CCCSc1nc2ccccc2s1)C(=O)NC(N)=O` (configuration not stated), the inhibition is 68.6%.

Consider `Cc1c(Cl)cccc1NC(=O)CSc1nncn1-c1cccnc1`, for which the inhibition turned out to be 2.49%.

For `O=c1nc(-c2ccccc2)c2ccccc2[nH]1`, the inhibition was -10.3%.

Regarding `O=c1cc(-c2ccccc2)[nH]c2ccccc12`, the inhibition came to 14.9%.

As for `CC(C)CN(C(=O)Cn1nnc(-c2ccc(F)cc2)n1)C1CCS(=O)(=O)C1` (configuration not stated), the inhibition came to 2.71%.

In the case of `CCOC(=O)c1c(-c2cccc([N+](=O)[O-])c2)csc1N`, the inhibition was 39.4%.

Take `CCOC(=O)c1cc(-c2cccc([N+](=O)[O-])c2)n[nH]1`: the inhibition is -6.3%.

For `COc1cccc(C(=O)Nc2ccc(-n3nncc3C(C)(C)C)cc2)c1`, the inhibition stood at 9.74%.

With `COc1cccc(Oc2nnnn2-c2ccccc2)c1`, the inhibition was 6.02%.

As for `COc1cccc(-n2nnnc2SCC(=O)NC2CCCC2)c1`, the inhibition was 7.16%.

On to `C=C(C(=O)Oc1ccccc1C(C)(C)C)c1ccccc1`, for which the inhibition was found to be 36.4%.

As for `COC(=O)c1ccc2c(=O)n(CCCCCC(=O)O)c(=O)[nH]c2c1`, the inhibition is -11.8%.

For `CC(NC(=O)c1ccc(F)cc1F)C1CC2CCC1C2` (configuration not stated), the inhibition came to 77.7%.

Regarding `CC(NC(=O)c1cccc(S(=O)(=O)N(C)C)c1)C1CC2CCC1C2` (configuration not stated), the inhibition is -2.47%.

On to `CC(NC(=O)CCC(=O)c1ccc(F)cc1)C1CC2CCC1C2` (configuration not stated), for which the inhibition came to 11.8%.

For `CC(NC(=O)COC(=O)c1ccccc1F)C1CC2CCC1C2` (configuration not stated), the inhibition was 71%.

On to `O=C(C1CCCN(S(=O)(=O)c2cccc3nsnc23)C1)N1CCN(c2ccccn2)CC1` (configuration not stated), for which the inhibition is 16.4%.

On to `CCCCN(C(=O)NCCCCCCNC(=O)N(CCCC)C1CCS(=O)(=O)C1)C1CCS(=O)(=O)C1` (configuration not stated), for which the inhibition is -10.6%.

In the case of `COc1ccc(CC(=O)OCc2nnc(-c3ccccc3)o2)cc1`, the inhibition was found to be 66.7%.

Regarding `COc1cccc(C(Nc2ccccn2)c2oc(CO)cc(=O)c2O)c1` (configuration not stated), the inhibition was found to be 8.94%.

As for `CC(=O)Nc1cccc(OCC(=O)Nc2ccc(F)cc2)c1`, the inhibition was -6.82%.

In the case of `CNC(=O)CO/N=C/c1ccc(N(C)C)cc1`, the inhibition amounted to 3.3%.

Consider `CC(C)CNC(=O)c1cccc(NC(=O)COc2cccc([N+](=O)[O-])c2)c1`, for which the inhibition is 16.2%.

Take `CC(=O)Nc1ccc(/C=N/OCC(=O)Nc2ccc(C)cc2)cc1`: the inhibition is 31.8%.

In the case of `O=C(COc1ccc(CO)cc1)Nc1ccc(F)cc1`, the inhibition is -2.12%.

Turning to `CCOC(=O)c1cccc(NC(=O)COc2ccc([N+](=O)[O-])cc2)c1`, the inhibition worked out at 73.8%.

Take `CC(=O)c1cccc(NC(=O)COc2ccccc2)c1`: the inhibition was 54.2%.

In the case of `O=C(COc1ccccc1)Nc1cccc(-c2nnc(-c3ccccc3)o2)c1`, the inhibition amounted to 15.8%.

For `Cn1c(N)c(C(=O)COC(=O)Cc2ccc(Br)cc2)c(=O)n(C)c1=O`, the inhibition amounted to 3.86%.

On to `O=C(Cc1ccc(F)cc1)N1CCC(CC2CC(c3cccc(Br)c3)=NO2)(C(=O)NCC2CCCCC2)CC1` (configuration not stated), for which the inhibition stood at 37%.

Take `COc1ccc(-n2c(C)c(C)c3c(NCCCO)ncnc32)cc1`: the inhibition was -0.92%.

As a reminder, the inhibition is the drop in the measured response relative to a control, in per cent.
